{"source": "PubChem BioAssay", "note": "A number with no mark means an inactive call. No rule for the calls is given here.", "data": [{"target": "Pantothenate synthetase (Mycobacterium tuberculosis (strain ATCC 25618 / H37Rv)) (UniProt P9WIL5)", "sequence (P9WIL5 whole entry, looked up)": "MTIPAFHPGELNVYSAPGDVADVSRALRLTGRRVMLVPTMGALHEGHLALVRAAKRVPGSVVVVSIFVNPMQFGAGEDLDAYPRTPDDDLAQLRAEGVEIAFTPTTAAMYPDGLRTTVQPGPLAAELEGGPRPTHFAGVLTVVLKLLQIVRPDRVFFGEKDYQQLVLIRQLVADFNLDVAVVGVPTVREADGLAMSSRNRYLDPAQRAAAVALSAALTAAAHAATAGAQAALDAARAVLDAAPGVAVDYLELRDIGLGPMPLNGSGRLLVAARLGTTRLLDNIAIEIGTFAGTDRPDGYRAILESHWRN", "test": "Recombinant Mtb pantothenate synthetase (PanC) inhibitors, coupled enzyme, confirmatory (AID 375);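 also: 0% = full reaction with vehicle and 100% = no enzyme background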", "settings": "coupled enzyme assay; at 10 µM, hits give high values", "units": {"inhibition": "%"}, "values": [{"smiles": "O=C(Nc1ccc(CN2CCOCC2)cc1)c1cc2ccccn2n1", "inhibition": 0}, {"smiles": "CCOC(=O)c1[nH]c(C)c(C(=O)NCC2CCCO2)c1C", "note": "(stereo not given)", "inhibition": 0}, {"smiles": "O=C(C1CCN(c2nnc(-n3cccc3)s2)CC1)N1CCc2ccccc2C1", "inhibition": 0}, {"smiles": "Cc1ccc2nc(C(F)(F)F)c(C#N)c(N)c2c1", "inhibition": 7}, {"smiles": "COC(=O)CSc1nnc(-c2ccc(OC)cc2OC)o1", "inhibition": 0}, {"smiles": "Cc1nc2sccn2c(=O)c1CCN1CCC(=C(c2ccc(F)cc2)c2ccc(F)cc2)CC1", "inhibition": 0}, {"smiles": "Cc1cccc(OCC(=O)N2CCC(N3CCCCCC3)CC2)c1", "inhibition": 0}, {"smiles": "O=C(O)C1CCCCC1C(=O)Nc1ccccn1", "note": "(stereo not given)", "inhibition": 0}, {"smiles": "CCCCc1ccc(NC(=O)c2c(C)noc2C)cc1", "inhibition": 8}, {"smiles": "CC(OC1=CC(=O)CCC1)C(=O)c1ccccc1", "note": "(stereo not given)", "inhibition": 2}, {"smiles": "COc1ccc(S(=O)(=O)N2CCC(C(=O)NCc3ccco3)CC2)cc1", "inhibition": 2}, {"smiles": "CCOC(=O)C1CCN(Cc2ccc(F)c(Br)c2)CC1", "inhibition": 0}, {"smiles": "C[C@]12CC[C@@H]3c4ccc(O)cc4C(=O)C[C@H]3[C@@H]1CC[C@@H]2O", "inhibition": 0}, {"smiles": "COc1ccc(/C=N/n2c(SC)nnc2-c2ccccc2)cc1C", "inhibition": 0}, {"smiles": "CC(=O)Nc1ccc(S(=O)(=O)n2nc(C)cc2C)cc1", "inhibition": 0}, {"smiles": "Fc1cccc(-c2cc3nc4c(c(N5CCN(c6cnccn6)CC5)n3n2)CCCC4)c1", "inhibition": 0}, {"smiles": "O=C(O)c1ccccc1S(=O)(=O)NCC(O)COc1ccc(Br)cc1", "note": "(stereo not given)", "inhibition": 2}, {"smiles": "Cc1cc(C)c(NC(=O)CSc2nnc(-c3ccncc3)n2Cc2ccco2)c(C)c1", "inhibition": 0}, {"smiles": "Cc1cc(C(=O)NCc2cccnc2)no1", "inhibition": 0}, {"smiles": "Nn1c(SCC(=O)Nc2ccc3c(c2)OCCO3)nnc1C(F)(F)F", "inhibition": 4}, {"smiles": "O=C(CNC(=O)c1cc2ccccc2o1)NCc1cccs1", "inhibition": 0}, {"smiles": "COCCOC(=O)/C=C1/NC(=O)CS1", "inhibition": 0}, {"smiles": "Cc1ccc(-c2nn(C)c(=O)c3ccccc23)cc1S(=O)(=O)NCCN1CCOCC1", "inhibition": 2}, {"smiles": "O=S(=O)(Nc1cccnc1)c1ccc2c(c1)OCCO2", "inhibition": 1}, {"smiles": "CC1=C(C)C(=O)NC(Nc2nc(C)c3cc(C)cc(C)c3n2)N1", "note": "(stereo not given)", "inhibition": 0}, {"smiles": "COCCn1nnnc1C(C(C)C)N(Cc1cccnc1)Cc1ccccc1Cl", "note": "(stereo not given)", "inhibition": 2}, {"smiles": "Cn1c(=O)[nH]c(=O)c2c1ncn2CCN1CCOCC1", "inhibition": 0}, {"smiles": "CCN(CC(=O)O)S(=O)(=O)c1cc(Cl)ccc1Cl", "inhibition": 0}, {"smiles": "CCOc1cc(C(=O)NCc2nnc(SCC(=O)OC)n2C)cc(OCC)c1OCC", "inhibition": 2}, {"smiles": "O=C(NCCC1=CCCCC1)N[C@@H](Cc1ccccc1)C(=O)O", "inhibition": 6}, {"smiles": "Cc1ccc(-c2cn3cccnc3n2)cc1NC(=O)c1ccc(Br)o1", "inhibition": 0}, {"smiles": "CCN(CC)CCCNc1oc(-c2cccc(Cl)c2)nc1C#N", "inhibition": 0}, {"smiles": "CN(C)C(=O)N1CCCC(C(=O)NCc2ccccc2)C1", "note": "(stereo not given)", "inhibition": 0}, {"smiles": "CC1CCCN(S(=O)(=O)c2coc(C(N)=O)c2)C1", "note": "(stereo not given)", "inhibition": 0}, {"smiles": "CCOC(=O)c1nnc2ccnn2c1N", "inhibition": 0}, {"smiles": "Cc1ccccc1-c1nc(CN2CCC(C(=O)NCc3cccnc3)CC2)c(C)o1", "inhibition": 0}, {"smiles": "CCn1cc(C(=O)N=c2sc3ccccc3n2C)c(=O)c2ccc(C)nc21", "inhibition": 0}, {"smiles": "CC(C(=O)O)c1ccc(-c2ccccc2)c(F)c1", "note": "(stereo not given)", "inhibition": 0}, {"smiles": "c1ccc(Cn2nnnc2C(c2ccccn2)N2CCOCC2)cc1", "note": "(stereo not given)", "inhibition": 0}, {"smiles": "CC(C)c1ccc(-c2nc(N3CCOCC3)[nH]c(=O)c2C#N)cc1", "inhibition": 7}]}]}
